Assay [1] in a line: qHTS of pediatric cancer cell lines to identify multiple opportunities for drug repurposing: Primary screen for SJ-GBM2 cells (AID 1347091). Note: potency is the fitted concentration of half-maximal effect. A digest of the protocol: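 Viability measured as metabolically active cells via CellTiter-Glo luminescence following 48 hours of compound exposure, 11-point dilutions in confirmatory testing. 500-1,000 cells/well plated 5 hours before dosing; controls were DMSO and 2.3 µM bortezomib.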
For orientation: Quantitative high-throughput screening tests each substance at several concentrations.

A short description of assay [2]: qHTS of pediatric cancer cell lines to identify multiple opportunities for drug repurposing: Primary screen for BT-37 cells (AID 1347094). Note: series mostly up to about 57 µM. A digest of the protocol: (§1)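 Quantitative HTS format: each compound titrated (MIPE 11 points from 0.78 nM, NPC 8 points from 0.59 nM) onto cells plated 5 hours earlier. After 48 h at 37 degrees C, CellTiter-Glo luminescence was recorded.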

Assay [3] can be described thus: qHTS of pediatric cancer cell lines to identify multiple opportunities for drug repurposing: Primary screen for NB-EBc1 cells (AID 1347095). Note: potency is the fitted concentration of half-maximal effect. A digest of the protocol:
as §1

The nature of assay [4]: qHTS of pediatric cancer cell lines to identify multiple opportunities for drug repurposing: Primary screen for U-2 OS cells (AID 1347096). Note: nearly all actives have a fitted effect of over 50% in size. The gist of the method:
(§2)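 Viability after 48 h compound treatment at 37C, 500-1,000 cells/well, read as ATP luminescence with CellTiter-Glo. Primary screens used 11-point (MIPE, 0.78 nM-46 µM) or 8-point (NPC, 0.59 nM-46 µM) final concentrations; follow-up screens used 11-point dilutions.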

The nature of assay [5]: qHTS of pediatric cancer cell lines to identify multiple opportunities for drug repurposing: Primary screen for Saos-2 cells (AID 1347097). Note: nearly all actives have a fitted effect of over 40% in size. Note: potency is the fitted concentration of half-maximal effect. A digest of the protocol:
as §1

Assay [6] in a line: qHTS of pediatric cancer cell lines to identify multiple opportunities for drug repurposing: Primary screen for NB1643 cells (AID 1347099). Note: nearly all actives have a fitted effect of over 50% in size. Note: potency is the fitted concentration of half-maximal effect. A digest of the protocol:
as §1

Assay [7] is described as follows: qHTS of pediatric cancer cell lines to identify multiple opportunities for drug repurposing: Primary screen for LAN-5 cells (AID 1347100). Note: potency is the fitted concentration of half-maximal effect. The gist of the method: as §2
Assay [8] is described as follows: qHTS of pediatric cancer cell lines to identify multiple opportunities for drug repurposing: Primary screen for BT-12 cells (AID 1347101). Note: nearly all actives have a fitted effect of over 25% in size. Note: potency is the fitted concentration of half-maximal effect. The gist of the method:
(§3)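 Cells (500-1,000/well) rested 5 h, then received compounds for 48 h; metabolically active cells were measured by CellTiter-Glo luminescence. Final concentrations spanned up to 46 µM (MIPE, 11-point) or 0.59 nM-46 µM (NPC, 8-point) in primary screens, 11-point in follow-ups.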

Assay [9] is described as follows: qHTS of pediatric cancer cell lines to identify multiple opportunities for drug repurposing: Primary screen for Rh18 cells (AID 1347102). Note: nearly all actives have a fitted effect of over 65% in size. A digest of the protocol:
as §2

A short description of assay [10]: qHTS of pediatric cancer cell lines to identify multiple opportunities for drug repurposing: Primary screen for OHS-50 cells (AID 1347103). Note: nearly all actives have a fitted effect of over 40% in size. Note: potency is the fitted concentration of half-maximal effect. The gist of the method: as §3
The nature of assay [11]: qHTS of pediatric cancer cell lines to identify multiple opportunities for drug repurposing: Primary screen for RD cells (AID 1347104). Note: nearly all actives have a fitted effect of over 55% in size. Note: potency is the fitted concentration of half-maximal effect. The gist of the method: as §1
Assay [12] in a line: qHTS of pediatric cancer cell lines to identify multiple opportunities for drug repurposing: Primary screen for MG 63 (6-TG R) cells (AID 1347105). Note: nearly all actives have a fitted effect of over 50% in size. Note: potency is the fitted concentration of half-maximal effect. A digest of the protocol:
as §1

Assay [13] can be described thus: qHTS of pediatric cancer cell lines to identify multiple opportunities for drug repurposing: Primary screen for control Hh wild type fibroblast cells (AID 1347106).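 Note: series mostly up to about 46 µM; a drop in luminescence marks cytotoxicity and a rise apparent proliferation; nearly all actives have a fitted effect of over 55% in size.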 A digest of the protocol: as §2
The nature of assay [14]: qHTS of pediatric cancer cell lines to identify multiple opportunities for drug repurposing: Primary screen for Rh30 cells (AID 1347107). Note: series mostly up to about 46 µM; nearly all actives have a fitted effect of over 75% in size. A digest of the protocol:
as §2

Assay [15] is described as follows: qHTS of pediatric cancer cell lines to identify multiple opportunities for drug repurposing: Primary screen for Rh41 cells (AID 1347108). Note: nearly all actives have a fitted effect of over 70% in size. Note: potency is the fitted concentration of half-maximal effect. A digest of the protocol: as §1
Assay [16] in a line: qHTS of pediatric cancer cell lines to identify multiple opportunities for drug repurposing: Primary screen for SK-N-SH cells (AID 1347098). Note: nearly all actives have a fitted effect of over 65% in size. Note: potency is the fitted concentration of half-maximal effect. A digest of the protocol: as §3
Assay [17] is described as follows: qHTS of pediatric cancer cell lines to identify multiple opportunities for drug repurposing: Primary screen for SK-N-MC cells (AID 1347093). Note: potency is the fitted concentration of half-maximal effect. The gist of the method:
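Metabolically active cells were quantified by ATP-dependent luminescence (CellTiter-Glo, 15 min at room temperature) following 48 h treatment. Cells had been plated at 500-1,000 per well and settled for 5 h beforehand.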

Assay [18] in a line: qHTS of pediatric cancer cell lines to identify multiple opportunities for drug repurposing: Confirmatory screen for NB1643 cells (AID 1347109). Note: nearly all actives have a fitted effect of over 45% in size. The gist of the method: as §2
The nature of assay [19]: qHTS of pediatric cancer cell lines to identify multiple opportunities for drug repurposing: Confirmatory screen for SK-N-MC cells (AID 1347111).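 Note: cells exposed to compound for 48 h before the readout; nearly all actives have a fitted effect of over 70% in size.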 The gist of the method: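 SK-N-MC cells at 500-1,000 cells/well in growth media were pre-incubated 5 h, then exposed to compounds at 11-point dilutions for 48 h at 37 degrees C, 5% CO2. Viability was read as CellTiter-Glo luminescence.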

Structures are written as SMILES. “And” between values parts separate entries of the source, which are not always exact repeats. Identical values can stand only once. Records with an inconclusive call do not appear. The source made the active and inactive calls. Calls come from the whole dose curve; as a rule, active = well fitted curve in the direction sought with a large enough effect; inconclusive = small, poorly fitted or top-dose-only effect, or another doubt; inactive = no such curve, though single readings can be large; an effect the other way counts as inactive or inconclusive.

In the case of `O=C(c1ccccc1)c1ccc2n1CCC2C(=O)O` (centres undefined), the Potency entry in assay [1], in assay [2], in assay [3], in [4], in assay [5] and in [6] was “inactive” each time. Also, the Potency result in assay [7], in [8], in assay [9], in assay [10], in [11] and in [12] was “inactive” each time. Besides, the Potency result in assay [13], in assay [14] and in assay [15] was “inactive” throughout.
On to `C[C@@H](N)C1CCC(C(=O)Nc2ccncc2)CC1` (some centres undefined), for which, in assay [1], the Potency is 7.43 µM (active). In addition, the Potency result in assay [2], in assay [3], in assay [4], in [6], in assay [7] and in assay [8] was “inactive” each time. Further, the Potency result in assay [9], in assay [10], in assay [11], in assay [12], in assay [13] and in [14] was “inactive” throughout. In assay [15], the Potency result was “inactive”.
For `Clc1ccc(C(Cn2ccnc2)OCc2c(Cl)cccc2Cl)c(Cl)c1` (centres undefined), the Potency result in assay [1], in [4], in [16], in [9], in assay [12] and in assay [13] was “inactive” each time. Besides, the Potency result in assay [14] and in [15] was “inactive” in each case. Besides, in assay [10], the Potency was 19.5 µM (active) and 24.3 µM (active).
Take `Cc1cc(Cl)ccc1OCCCC(=O)NO`: the Potency was 2.09 µM (active) in assay [17]; 4.69 µM (active) in [3]; 11.8 µM (active) in [5]; 19.2 µM (active) in assay [16]; 4.18 µM (active) in assay [6]; 2.64 µM (active) in assay [7]. Moreover, the values for the Potency in assay [11], in assay [12] and in assay [15] were 18.7 µM (active), 7.43 µM (active) and 14.8 µM (active), respectively. The Potency entry in [8] is “inactive”.
`Nc1nc(OCc2ccccc2)c2[nH]cnc2n1`: the Potency in assay [3] was 18.7 µM (active). Further, the Potency entry in assay [4], in assay [7], in assay [8], in assay [9], in [11] and in assay [12] was “inactive” throughout. Further, the Potency result in assay [13], in assay [14], in [18] and in [19] was “inactive” in each case.
Take `CCCc1cc(=O)[nH]c(=S)[nH]1`: the Potency entry in [1], in [2], in assay [4], in assay [5], in assay [16] and in assay [6] was “inactive” each time. The Potency entry in assay [8], in assay [9], in assay [10], in assay [11], in assay [12] and in assay [13] was “inactive” throughout. Besides, the Potency entry in assay [14] and in [15] was “inactive” each time.
For `CCCCCCCCOc1ccccc1C(=O)Nc1ccc(C(=O)OCC[N+](C)(CC)CC)cc1`, the Potency entry in assay [3], in assay [7], in [10], in [12], in assay [13] and in assay [15] was “inactive” each time. The Potency was 29.6 µM (active) in assay [5] and 17.4 µM (active) in [8].
As to `CC(C)c1nc(CN(C)C(=O)N[C@H](C(=O)N[C@@H](Cc2ccccc2)C[C@H](O)[C@H](Cc2ccccc2)NC(=O)OCc2cncs2)C(C)C)cs1`, the Potency in assay [17] was 10.5 µM (active); in assay [3] it was 23.7 µM (active). The Potency result in assay [2], in [4], in assay [5], in assay [8], in assay [11] and in assay [13] was “inactive” in each case.
